Data published in PubChem BioAssay.
Activity calls are given as the source filed them.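 The calls were made as follows, unless noted: active = inhibition at or above 50% at 10 µM; inactive = inhibition below 50%.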

Columns and labels:
[1] = inhibitors of TNFa-induced NFkB p65 translocation, primary screen, imaging, HUVEC, MLSMR starter and 10KST1 sets (AID 438;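 active = inhibition above 20% together with a positive visual image hit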;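 also: compound added about 3h40 before a 20 min TNFalpha stimulation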;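 as to inhibition: signal is the nuclear over cytoplasmic p65 intensity ratio per well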); conditions: HUVEC TNFa-induced p65 nuclear translocation; cell count: measured here: nuclei count (cytotoxicity indicator), at 2.08 µM; inhibition: at 2 µM, stronger effect = higher value, 0% TNFa-plus-vehicle, 100% no-TNFa wells
[2] = reduction of polyQ htt aggregates in cells – imaging, exon1htt(103Q)mCFP cells, high-content imaging, primary screen (AID 483;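 active = visual image review flags a hit and inhibition of aggregation exceeds 20%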;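 also: compound exposure lasted 3 days before fixation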;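 as to nuclei count: percent of the per-plate median nuclei count of sample wells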); conditions: exon1htt(103Q)mCFP cell line, aggregate imaging, at 2 µM; inhibition of aggregation: stronger effect = higher value; nuclei count: measured here: cell count, toxicity
[3] = endothelial E-selectin expression blockers – imaging, HUVEC, immunofluorescence, MLSMR starter and 10KST1 sets, primary screen (AID 487;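 active = visually confirmed hit in the image check and inhibition above 20%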;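 as to inhibition: signal is fraction of cell area covered by stained E-selectin grains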;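 as to nuclei count: 100% = median nuclei count of all wells on the same plate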); conditions: HUVEC TNFalpha-induced E-selectin immunofluorescence imaging, at 2 µM; inhibition: stronger effect = higher value; nuclei count: measured here: cell number, toxicity
[4] = target: Voltage-gated potassium channel subunit beta-2 (Rattus norvegicus) (UniProt P62483); assay: inhibitors of rat Kvbeta2 reductase activity – biochemical, NADPH fluorescence, primary screen (AID 622;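 active = fluorescence slope higher than the sample average by over 3 SD, cut at about -0.22 in these data, passing the limit was not always enough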;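 also: slope of raw intensity against log time taken from 70 to 1610 s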); conditions: recombinant KvBeta, 4-cyanobenzaldehyde reduction, at 10 µM, stronger effect = higher value
Chain of Voltage-gated potassium channel subunit beta-2 (Rattus norvegicus) (P62483 whole entry, looked up): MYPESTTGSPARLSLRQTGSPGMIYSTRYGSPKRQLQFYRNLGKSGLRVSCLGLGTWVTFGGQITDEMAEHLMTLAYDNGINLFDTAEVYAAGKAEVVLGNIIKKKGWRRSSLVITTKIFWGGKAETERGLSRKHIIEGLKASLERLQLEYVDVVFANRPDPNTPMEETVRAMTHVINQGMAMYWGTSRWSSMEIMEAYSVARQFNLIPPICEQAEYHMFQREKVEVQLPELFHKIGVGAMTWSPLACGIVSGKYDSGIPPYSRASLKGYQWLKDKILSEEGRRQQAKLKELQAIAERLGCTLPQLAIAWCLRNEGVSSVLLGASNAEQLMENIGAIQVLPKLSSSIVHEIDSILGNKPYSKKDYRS

[5] = target: Voltage-gated potassium channel subunit beta-2 (Rattus norvegicus) (UniProt P62483); assay: enhancers of rat Kvbeta2 NADPH turnover – biochemical, NADPH fluorescence, primary screen (AID 623;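 active = NADPH fluorescence slope more negative than the mean of all samples by about 3 SD, 99.7% confidence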;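 also: fluorescence intensity change per second fitted from 20 to 320 s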); conditions: Recombinant KvBeta, NADPH fluorescence decrease slope, 10 min; at 10 µM; stronger effect = lower value
[6] = target: Alpha-2C adrenergic receptor (Homo sapiens) (UniProt P18825); assay: compounds altering alpha2C-coupled GIRK flux – cell-based, HEK293 alpha2C/GIRK1/2, thallium flux, primary screen (AID 624;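 active = fluorescence slope after compound addition differing from the mean of all screened samples at 99.7% confidence, in either direction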;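 also: slope of fluorescence ratio to pre-addition baseline per second over 15 to 24 s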); conditions: thallium flux BTC fluorescence, at 10 µM, actives lie on both sides
Chain of Alpha-2C adrenergic receptor (Homo sapiens) (P18825 whole entry, looked up): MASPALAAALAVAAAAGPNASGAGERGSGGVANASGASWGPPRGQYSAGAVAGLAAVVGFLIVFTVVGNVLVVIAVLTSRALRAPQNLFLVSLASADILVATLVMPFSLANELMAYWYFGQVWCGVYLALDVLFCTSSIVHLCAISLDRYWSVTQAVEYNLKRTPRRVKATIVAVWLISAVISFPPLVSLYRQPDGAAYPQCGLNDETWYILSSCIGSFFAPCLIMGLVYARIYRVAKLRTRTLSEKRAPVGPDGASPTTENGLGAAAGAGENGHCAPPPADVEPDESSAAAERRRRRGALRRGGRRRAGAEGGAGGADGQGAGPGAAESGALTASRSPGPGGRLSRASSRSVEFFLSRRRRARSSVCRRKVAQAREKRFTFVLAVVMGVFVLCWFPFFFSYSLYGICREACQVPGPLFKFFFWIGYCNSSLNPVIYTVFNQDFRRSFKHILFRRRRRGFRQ

[7] = blockers of RIG-like receptor reporter activation – cell-based, Sendai virus stimulus, luciferase, 10K MLSCN set, TLR/RLR signaling modifier project, primary screen (AID 602276); conditions: HEK293 RL24 IRF3 luciferase reporter, at 10 µM, stronger effect = higher value;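 also: firefly luciferase from ISG56 promoter only with Renilla not read in this screen; 0% = Sendai virus plus DMSO and 100% = medium plus DMSO without virus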
[8] = TLR3 IRF3 reporter activation blockers – cell-based, poly I:C stimulus, luciferase, 10K MLSCN set, primary screen (AID 602277;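 active = inhibition of the reporter signal at or above 50%; inactive = inhibition below 50%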); conditions: HEK293-TLR3 RL24 IRF3 luciferase reporter, at 10 µM, stronger effect = higher value

SMILES	cell count [1]	inhibition [1]	inhibition of aggregation [2]	nuclei count [2] [%]	inhibition [3]	nuclei count [3] [%]	fluorescence slope [4]	NADPH fluorescence slope [5]	slope [6]	inhibition [7]	inhibition [8]
O=C(CCN1C(=O)COc2ccccc21)NCCCN1CCN(c2ccccc2F)CC1	660	-7.1% (inactive)	-1.6% (inactive)	73.9	-82.2% (inactive)	93.3	-0.425 (inactive)	-2.7e-05 (inactive)	0.004 (inactive)	11.7% (inactive)	15% (inactive)
CC(CCc1ccco1)NC(=O)Cn1ncc2c1-c1ccccc1OC2 (stereo not drawn)	762	-3.2% (inactive)	-17.9% (inactive)	126	0.8% (inactive)	120	-0.539 (inactive)	-1.5e-05 (inactive)	0.00662 (inactive)	-1.38% (inactive)	11.2% (inactive)
CCc1nnc(NC(=O)c2cc3ccccc3oc2=O)s1	597	-9.6% (inactive)	15.7% (inactive)	96.9	-67.3% (inactive)	96.3	-0.57 (inactive)	-2e-05 (inactive)	0.00433 (inactive)	-9.54% (inactive)	-77.5% (inactive)
c1coc(-c2nnc(NC3=NCCC3)o2)c1	527	-5.3% (inactive)	6.6% (inactive)	98.8	-80.8% (inactive)	162	-0.526 (inactive)	2.5e-05 (inactive)	0.0054 (inactive)	-15.4% (inactive)	-42.4% (inactive)
O=C(NC1CCN(Cc2nnnn2CCc2ccccc2)CC1)c1ccccc1F	744	0% (inactive)	-8.8% (inactive)	99.7	-44.2% (inactive)	116	-0.295 (inactive)	-3.3e-06 (inactive)	0.00487 (inactive)	11.5% (inactive)	27.2% (inactive)
COc1ccc(-c2nc(CSCC(=O)N3CCc4ccccc4C3)c(C)o2)cc1OC	643	6.9% (inactive)	-5.2% (inactive)	101	5.9% (inactive)	116	-0.603 (inactive)	-1.8e-06 (inactive)	0.00589 (inactive)	8.21% (inactive)	12.7% (inactive)
CCOC(=O)CSc1nnc2n1C(C)(C)Cc1ccccc1-2	305	-0.9% (inactive)	0.5% (inactive)	51.3	-102% (inactive)	117	-0.384 (inactive)	-8.4e-05 (inactive)	0.00549 (inactive)	-15.4% (inactive)	-27.1% (inactive)
Cc1ccc2c(C)nc(NC3=NCN(C(C)C)CN3)nc2c1	604	4.7% (inactive)	5.5% (inactive)	93.5	-33.7% (inactive)	125	-0.543 (inactive)	1.2e-05 (inactive)	0.0049 (inactive)	11.3% (inactive)	14.9% (inactive)
CN1CCc2c(sc3c2c(=O)n(-c2cccc(Cl)c2)c2nncn32)C1	579	13.9% (inactive)	5.9% (inactive)	112	37.3% (inactive)	105	-0.513 (inactive)	-3.5e-05 (inactive)	0.00609 (inactive)	-7.55% (inactive)	11.7% (inactive)
O=C(CNc1ccc(Oc2ccccc2)cc1)N1CCOCC1	622	-26.3% (inactive)	2.1% (inactive)	103	-25.6% (inactive)	97.4	-0.541 (inactive)	-0.000138 (inactive)	0.00652 (inactive)	18.1% (inactive)	3.08% (inactive)
CCN(CC)S(=O)(=O)c1ccc(NC(=O)Cn2cnc3ccccc3c2=O)cc1	321	-1.8% (inactive)	15.7% (inactive)	96	-112% (inactive)	108	-0.483 (inactive)	-0.000135 (inactive)	0.0039 (inactive)	12.3% (inactive)	16% (inactive)
Cc1cccc(CN2CCC(CNC(=O)C3CCCN(S(=O)(=O)c4cnc[nH]4)C3)CC2)c1 (stereo not drawn)	706	-12.2% (inactive)	10.2% (inactive)	106	-61.1% (inactive)	125	-0.518 (inactive)	-3.2e-05 (inactive)	0.0058 (inactive)	18.8% (inactive)	27.2% (inactive)
O=C(NC1CCCCC1)C(c1ccccc1)N(Cc1ccco1)C(=O)Cn1cnc2ccccc21 (stereo not drawn)	375	-1.6% (inactive)	-19.6% (inactive)	114	-70.5% (inactive)	108	-0.586 (inactive)	-3.7e-05 (inactive)	0.00243 (inactive)	9.18% (inactive)	20.8% (inactive)
CCn1c(CSc2nc(C)cc(C)n2)nnc1SCC(=O)Nc1ccccc1	579	1.9% (inactive)	-15.5% (inactive)	101	-38.7% (inactive)	142	-0.436 (inactive)	-3.8e-05 (inactive)	0.00615 (inactive)	-15.1% (inactive)	-10.7% (inactive)
Cc1cccc(NC(=O)c2cc(NC(=O)c3ccco3)ccc2Cl)n1	678	-2.8% (inactive)	16.4% (inactive)	83.5	19.9% (inactive)	98	-0.529 (inactive)	1.5e-06 (inactive)	0.00521 (inactive)	1.7% (inactive)	-7.38% (inactive)
COc1ccc2nc3oc(C(=O)N4CCCCC4)cc3cc2c1	194	1.8% (inactive)	-10.4% (inactive)	105	-13.7% (inactive)	112	-0.0908 (inactive)	-2.5e-05 (inactive)	0.00338 (inactive)	-36.8% (inactive)	-132% (inactive)
COCCCN(Cc1ccccn1)S(=O)(=O)Cc1ccccc1	510	-9.9% (inactive)	4.7% (inactive)	97.4	10% (inactive)	102	-0.517 (inactive)	8e-06 (inactive)	0.00578 (inactive)	3.22% (inactive)	15.9% (inactive)
CCN1CCN(C(CNC(=O)c2ccc3c(c2)OCO3)c2cccnc2)CC1 (stereo not drawn)	796	-13.5% (inactive)	0.6% (inactive)	98	-10.9% (inactive)	109	-0.541 (inactive)	1.4e-05 (inactive)	0.00612 (inactive)	-18.9% (inactive)	-1.81% (inactive)
O=C(CSc1nc2ccsc2c(=O)n1NC(=O)c1ccccc1)Nc1nccs1	414	3.2% (inactive)	4% (inactive)	98.2	-134% (inactive)	101	-0.342 (inactive)	-7e-06 (inactive)	0.00492 (inactive)	-7.17% (inactive)	0.179% (inactive)
CC1=C(C(=O)N2CCCCC2)C(c2cccs2)C2=C(CCCC2=O)N1 (stereo not drawn)	332	-3.9% (inactive)	8.9% (inactive)	95.9	-31.6% (inactive)	92.4	-0.29 (inactive)	-3.5e-05 (inactive)	0.0061 (inactive)	7.2% (inactive)	6.53% (inactive)
O=C(CCC(=O)c1cccs1)NCc1ccccc1	462	-0.2% (inactive)	-5.4% (inactive)	111	-24.2% (inactive)	132	-0.622 (inactive)	-5.1e-06 (inactive)	0.0103 (inactive)	-1.41% (inactive)	1.97% (inactive)
Fc1ccc(-n2c(Cc3ccccc3)nnc2SCc2nc(-c3cccs3)no2)cc1	466	2.5% (inactive)	0.1% (inactive)	86.5	-52.5% (inactive)	108	-0.63 (inactive)	-4.2e-05 (inactive)	0.00381 (inactive)	-1.69% (inactive)	1.22% (inactive)
CCCc1nnc(NC(=O)NCCN2C(=O)C3C4C=CC(C4)C3C2=O)s1 (stereo not drawn)	700	-10.4% (inactive)	-8.7% (inactive)	76	-78.4% (inactive)	125	-0.602 (inactive)	1.8e-06 (inactive)	0.00718 (inactive)	-17.6% (inactive)	-19.1% (inactive)
CCOC(=O)c1ccc(COC(=O)c2cc3ccccc3oc2=O)o1	607	-1.2% (inactive)	1.7% (inactive)	101	-39.1% (inactive)	96.9	-0.48 (inactive)	1.6e-06 (inactive)	0.00426 (inactive)	-6.72% (inactive)	-32.7% (inactive)
C=CCn1c(C)cc(C(=O)CSc2nc3ccccc3o2)c1C	615	-8.9% (inactive)	-16.3% (inactive)	105	-58.1% (inactive)	104	-0.595 (inactive)	-5.9e-05 (inactive)	0.00586 (inactive)	-26.5% (inactive)	-136% (inactive)
COc1ccc(NC(=O)CS(=O)CC(=O)Nc2cc(Cl)ccc2OC)cc1 (stereo not drawn)	485	10.5% (inactive)	5.3% (inactive)	71.7	-34.6% (inactive)	96	-0.362 (inactive)	-6.2e-05 (inactive)	0.00691 (inactive)	13.1% (inactive)	28.4% (inactive)
CCOc1ccc2nc(SCc3ccc(C(=O)OC)o3)[nH]c2c1	335	15.9% (inactive)	16.9% (inactive)	96.5	-39.4% (inactive)	112	-0.546 (inactive)	2e-06 (inactive)	0.00497 (inactive)	8.32% (inactive)	-5.74% (inactive)
COc1cc(NC2c3ccccc3C(=O)N2c2ccc(C)cn2)cc(OC)c1OC (stereo not drawn)	619	5.5% (inactive)	11.3% (inactive)	85.2	-7.5% (inactive)	109	-0.593 (inactive)	1.6e-05 (inactive)	0.00732 (inactive)	-30.9% (inactive)	-44.7% (inactive)
